High-throughput results (PubChem BioAssay)
JMJD2E inh: inhibitors of human JMJD2E histone demethylase; B2RXH2; JMJD2E catalytic domain, FDH-coupled NADH fluorescence (FDH is formaldehyde dehydrogenase); Potency, µM (series often up to 57.1 µM), for the others: at the highest dose activity change, negative = inhibition, hits mostly inhibitors; actives 1.6% (n = 230,000); AID 2147; active = well fitted inhibition curve with a large enough effect, not every such curve was filed as active; inconclusive = small, poorly fitted or top-dose-only effect, or another doubt; inactive = no such curve, though single readings can be large or run the other way;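 note: potency is the fitted concentration of half-maximal effect; 0% = wells with enzyme and -100% = buffer wells without enzyme; nearly all actives have a fitted effect of over 50% in size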
Target sequence (B2RXH2 1-337 limits assumed): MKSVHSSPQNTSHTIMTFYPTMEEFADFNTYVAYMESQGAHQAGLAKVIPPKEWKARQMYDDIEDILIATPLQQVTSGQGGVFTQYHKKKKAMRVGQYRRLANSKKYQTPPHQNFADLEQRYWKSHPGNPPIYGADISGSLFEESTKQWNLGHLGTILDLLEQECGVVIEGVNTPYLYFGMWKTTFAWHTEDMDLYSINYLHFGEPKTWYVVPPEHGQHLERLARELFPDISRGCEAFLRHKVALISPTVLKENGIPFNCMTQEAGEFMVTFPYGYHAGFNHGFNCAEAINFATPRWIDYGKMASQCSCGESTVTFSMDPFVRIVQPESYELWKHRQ
GoLoco inh red: RGS12 GoLoco-Gai1 interaction inhibition. P63096. Gai1:RGS12 GoLoco peptide FP, rhodamine, 10 min. Potency, µM (series often up to 61.6 µM), without a hit: at the top dose activity, negative = inhibition, usual class: inhibitors. actives 0.44% (n = 230,000). AID 880; active = well fitted inhibition curve with a large enough effect, not every such curve was filed as active; inactive = no such curve, though single readings can be large or run the other way; note: potency is the fitted concentration of half-maximal effect; nearly all actives have a fitted effect of over 30% in size
Target sequence (P63096 whole entry, looked up): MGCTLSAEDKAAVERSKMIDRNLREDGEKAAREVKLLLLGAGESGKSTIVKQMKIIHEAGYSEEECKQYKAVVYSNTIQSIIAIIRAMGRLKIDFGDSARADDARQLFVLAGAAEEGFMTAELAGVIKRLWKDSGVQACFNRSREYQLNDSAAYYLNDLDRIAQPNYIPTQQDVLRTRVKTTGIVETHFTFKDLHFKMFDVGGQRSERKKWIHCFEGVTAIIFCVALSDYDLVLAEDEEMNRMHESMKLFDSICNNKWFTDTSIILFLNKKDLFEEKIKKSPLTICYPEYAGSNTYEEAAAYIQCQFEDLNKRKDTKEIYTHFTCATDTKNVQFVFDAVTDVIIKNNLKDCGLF
Sfp inh: blocks B. subtilis Sfp PPTase activity | Q9F4F7 | Biochemical Sfp PPTase activity, qHTS | Potency, µM, inactives show largest response in the series, negative = inhibition, hits mostly inhibitors | actives 3.5% (n = 310,000);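 note: the enzyme is Sfp with the accession as filed and its product quenches rhodamine fluorescence; potency is the fitted concentration of half-maximal effect; 0% = enzyme reaction without inhibitor and -100% = no enzyme wells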
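After 15 min at room temperature with compound, 15 nM Sfp received 5 uM rhodamine-CoA plus 12.5 uM BHQ-2-ybbR (50 mM Hepes pH 7.6, 10 mM MgCl2). Rate came from the fluorescence difference over 30 min, ex 525/em 598 nm.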
NPSR antag: neuropeptide S receptor (human) antagonism, cAMP; CHO-NPSR cells, cAMP TR-FRET, antagonist mode; actives 1% (n = 220,000); Q6W5P4; Potency, µM (series often up to 38.3 µM), inactives show at the highest dose activity change, negative = inhibition, hits mostly inhibitors; AID 1461; note: potency is the fitted concentration of half-maximal effect; nearly all actives have a fitted effect of over 50% in size
ALDH1A1 block: ALDH1A1 (human) enzyme inhibition | Purified ALDH1A1, NADH fluorescence, propionaldehyde substrate | Potency, µM (series often up to 75.3 µM), without a hit: at the top dose activity, negative = inhibition, usual class: inhibitors | P00352 | actives 7.3% (n = 220,000); active = well fitted inhibition curve with a large enough effect, not every such curve was filed as active; inconclusive = small, poorly fitted or top-dose-only effect, or another doubt; inactive = no such curve, though single readings can be large or run the other way;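 note: potency is the fitted concentration of half-maximal effect; plate controls were no enzyme wells and a reference inhibitor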
FBPA coupling cs: coupling enzyme interference in Giardia aldolase counter-screen; activity change, negative = inhibition, % at 58.2 µM, hits read low; actives 0.67% (n = 290,000); coupling enzyme system counterscreen, AmpLite Red fluorescence; AID 2472; in the data active = activity change below about -30%
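Compounds tested against the coupling enzymes alone at 57.5 uM final; readout was AmpLite Red fluorescence (525/598 nm) after 20 min at RT.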
The depositor's hits bear a star; ? = inconclusive; nt = no result shown; [ ] = dose if it differs, or a comment. Hits are enriched below; roughly 8.5% of the tested compounds scored in any of these assays. Unless noted, calls come from the whole dose curve; as a rule, active = well fitted curve in the direction sought with a large enough effect; inconclusive = small, poorly fitted or top-dose-only effect, or another doubt; inactive = no such curve, though single readings can be large; an effect the other way counts as inactive or inconclusive. Unless noted, % is set by controls: 0 for no effect and ±100 for the full control effect.

SMILES	JMJD2E inh	GoLoco inh red	Sfp inh	NPSR antag	ALDH1A1 block	FBPA coupling cs
COC(=O)c1cc(OC)c(OC)cc1NC(=O)c1c(-c2ccccc2Cl)noc1C	?	5.1%	-1.1%	?	28.2µM*	-1.5
COc1ccc(/C(C)=N/N=C(\C)c2ccc(OC)cc2OC)c(OC)c1	1.4%	5.7%	3.2%	4.4%	12.8%	1.2
CCOC(=O)[C@@H]1[C@H]2COc3ccccc3[C@@H]2N2C(=O)N(c3cccc(Cl)c3)C(=O)[C@@]12C	nt	nt	10.6%	nt	nt	-4.6
C/C=C/c1ccc(OCCN2C(=O)NC(C)(C)C2=O)c(OC)c1	?	-11.2%	-16.1%	-10.2%[46.1 µM]	?	-8.2
COc1ccc(C(=O)NCc2nnc(SCC(=O)N3CCCC3)o2)cc1	nt	nt	5.8%	nt	nt	-0.5
C=C(C)Cn1c(SCC(=O)N/N=C/c2cccc(O)c2)nc2ccccc2c1=O	2.0%	10.4%	10.6%	-29.0%	?	0.5
COC(=O)/C=C1/SC(=NC(=O)c2ccc(F)cc2)NC1=O	-10.1%	2.9%	28.2µM*	?	-8.2%	-1.2
CC(C)CCNc1nc2c(c(=O)n(Cc3cccc(F)c3)c(=O)n2C)n1C	6.5%	-6.5%	-0.2%	-23.2%[46.1 µM]	12.6µM*	-1.0
CCCN1C(=O)/C(=C/c2nc3ccccc3c(=O)[nH]2)c2cc(C)ccc21	10.2%	-7.7%	8.0%	46.6%	1.4%	0.8
Cn1cccc1/C=C1\SC(=S)N(CC(=O)O)C1=O	-18.3%	-6.4%	-6.9%	-10.0%	-5.2%	13.5
Cc1cccc(NC(=O)CCC(=O)N/N=C/c2cc([N+](=O)[O-])ccc2O)c1	10µM*	63.0%	12.6%	2.8%	-6.5%	-1.3
CC1(C)OC(=O)C(=Cc2ccc(-c3ccc(S(N)(=O)=O)cc3)o2)C(=O)O1	?	-2.8%	56.2µM*	?	0.7%	1.7
Oc1c(C(c2ccccn2)N2CCC(Cc3ccccc3)CC2)cc(Cl)c2cccnc12 (configuration not stated)	?	11.7%	?	?	5.62µM*	-17.4
Cc1ccccc1C(=O)/C=C1\NC(=O)CS1	-11.1%	38.5%	-5.6%	-17.3%[46.1 µM]	25.1µM*	2.1
C/C(CCN1CCc2nc(-c3ccccc3)c(-c3ccccc3)cc2C1)=N\OC[C@@H](O)COCc1ccco1	nt	nt	10.2%	nt	2.8%[13.5 µM]	1.7
CN(C)S(=O)(=O)c1cccc(C(=O)NC2CCCc3ccccc32)c1 (configuration not stated)	4.8%	4.9%	14.1%	-10.6%[46.1 µM]	-4.8%	1.5
O=C(Nc1cc(S(=O)(=O)N2CCOCC2)ccc1O)c1ccco1	-5.6%	-2.5%	56.2µM*	2.0%[46.1 µM]	?	4.8
COCCCNC(=O)c1ccc2c(=O)n(CC3CCCO3)c(=S)[nH]c2c1 (configuration not stated)	3.4%	3.4%	-19.8%	-8.0%[46.1 µM]	?	-2.4
O=C(N/C(=C\c1ccccc1)C(=O)N1CCN(CCO)CC1)c1ccccc1	0.6%	0.2%	-1.3%	2.5%	3.0%	3.0
COc1ccc(CCNc2nc(C)nc3c2oc2ccccc23)cc1OC	0.4%	15.9%	28.2µM*	-28.8%[46.1 µM]	-26.6%	1.2
O=C(Nc1ccc(Cl)cc1)C(c1ccccc1)N1CCOCC1 (configuration not stated)	-1.4%	-13.2%	-1.1%	-20.9%	17.8µM*	-5.7
CC(=O)N(Cc1ccc(F)cc1)C1=C(NCc2ccccc2)C(=O)c2ccccc2C1=O	?	22.7%	-2.6%	?	2.2%	-54.6*
O=C(Nc1ccccc1)c1cccc(N2C(=O)CCC2=O)c1	4.3%	-4.6%	8.4%	3.2%[46.1 µM]	?	0.2
CCCNC(=O)OC[C@@H]1O[C@H](CCO/N=C\C[C@H]2C=C[C@H](OC(C)=O)[C@@H](COC(C)=O)O2)C=C[C@@H]1Oc1ccc(OC)cc1	nt	nt	29.4%	nt	-3.5%[13.5 µM]	0.0
COc1ccc(C(=O)CN2CCN(c3ccc(F)cc3)CC2)cc1OC	3.1%	1.0%	7.1%	-6.9%[46.1 µM]	12.6µM*	-0.2
SMILES	JMJD2E inh	GoLoco inh red	Sfp inh	NPSR antag	ALDH1A1 block	FBPA coupling cs
O/N=C/c1ccc2cccc(O)c2n1	31.6µM*	4.2%	?	6.6%	nt	-11.8
COc1ccc(NC(=S)N2CCC(N(C)CCN3CCOCC3)CC2)cc1Cl	1.1%	5.9%	9.8%	19.0%	11.4%	-0.4
COc1ccc(CN(C)C(=O)c2cnc(OC)cc2C(F)(F)F)c(OC)c1	9.9%	-18.8%	24.7%	-1.7%	5.4%	0.9
Cc1c(C(=O)Nc2ccc(S(=O)(=O)Nc3ncccn3)cc2)oc2ccc(F)cc12	nt	nt	13.9%	nt	nt	1.1
Cc1cccc(Nc2nc(N)nc(CCl)n2)c1C	8.8%	-6.9%	-7.9%	-37.4%	nt	-4.4
CC(C)CCN1CN(S(=O)(=O)c2cccs2)c2nc3ccccc3nc21	?	-2.3%	-5.0%	-17.1%[46.1 µM]	28.2µM*	1.8
CN(Cc1cccnc1)C(=O)CC1C(=O)NCCN1Cc1ccc(-c2ccccc2)cc1 (configuration not stated)	?	-7.7%	-9.0%	-7.2%	15.8µM*	-0.6
CN1CCN(CCCNC(=O)c2ccc(/C=C3\Oc4ccccc4N(Cc4ccccc4F)C3=O)cc2)CC1	nt	nt	56.2µM*	nt	nt	2.8
CCOC(=O)c1ccccc1NC(=O)CSc1nnnn1C1CCCCC1	-7.8%	nt	-12.5%	?	3.55µM*	4.4
CCN(Cc1ccc(OC)c(F)c1)C(=O)CCl	?	5.3%	2.6%	9.6%	0.355µM*	1.5
O=C1C=C(Nc2ccccc2)c2ccccc2C1=O	-25.0%	7.7%	1.9%	10µM*	1.5%	-49.0*
COC(=O)c1cc(C(=O)Nc2ccc(S(=O)(=O)NC(C)(C)C)cc2)cc([N+](=O)[O-])c1	8.2%	-0.1%	-8.4%	9.3%	14.1µM*	-7.4
CC1(C)Cc2c(sc(NC(=O)C(=O)N3CCCC3)c2C(=O)O)CO1	nt	nt	-7.4%	nt	nt	nt
Cc1cccc2cc3c(N)c(C#N)sc3nc12	0.1%	12.8%	8.2%	13.4%[46.1 µM]	-9.4%	2.7
O=C(CCNc1ccccc1)c1cccc([N+](=O)[O-])c1	6.4%	nt	-15.6%	-8.9%[46.1 µM]	?	-1.6
O=C(CN1CCN(Cc2ccccc2)CC1)N/N=C\C=C/c1ccco1	?	10.9%	-12.9%	-4.6%[46.1 µM]	?	-0.6
O=C(c1ccc(S(=O)(=O)c2ccccc2Cl)c([N+](=O)[O-])c1)N1CCN(Cc2ccccc2)CC1	5.8%	3.9%	15.3%	-2.4%	14.1µM*	-2.9
N[C@H](Cn1ccc(=O)n(Cc2ccccc2C(=O)O)c1=O)C(=O)O	-9.9%	-3.8%	70.8µM*	nt	-1.6%	3.5
COc1ccc(-n2c(=O)cnc3cnc(OC)nc32)cc1	nt	1.9%	29.2%	nt	22.4µM*	3.0
COc1cccc(Cn2c(=O)c(-c3cccs3)nc3cnc(N4CCNCC4)nc32)c1	nt	12.1%	17.8µM*	nt	?	-4.1
N#Cc1sc(=O)[nH]c1Cl	nt	nt	50.1µM*	nt	nt	10.1
CC(C)C(NS(=O)(=O)c1ccc2c(c1)Cc1cc(S(=O)(=O)NC(C(=O)O)C(C)C)ccc1-2)C(=O)O (configuration not stated)	nt	nt	13.8%	nt	nt	10.2
